In all, about 5,500 compounds went through this assay and about 2,000 (36%) were called active. About 18% were inconclusive and are not listed. Cut-off read from the data, not from the text of the source: active = normalized growth mostly below about 0.91 (no sharp cut-off); inconclusive = no clear call, values can overlap the other calls; inactive = mostly above about 0.92. The list shows a part of the results.
Assay: chemical genetic growth profiling, strain panel (AID 1159580);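 note: tested at 20 µM; growth read once vehicle control cultures reached saturation at 30 °C; 1 = growth at the plate median or of vehicle wells; lower values mean less growth of the strain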
Details: S. cerevisiae deletion strains, growth OD

Measured: normalized growth

CC(=O)c1sc(SCCS(=O)(=O)c2ccc(C)cc2)c2c1CC(C)(C)CC2=O
inactive: locus YAR019C, strain CDC15, active compounds read low 0.984 | locus YBL105C, strain PKC1, active compounds read low 1.01 | locus YBR135W, strain CKS1, active compounds read low 0.984 | locus YBR136W, strain MEC1, active compounds read low 0.98 | locus YBR160W, strain CDC28, active compounds read low 0.98 | locus YDL017W, strain CDC7, active compounds read low 0.992 | locus YDL028C, strain MPS1, active compounds read low 0.98 | locus YDL101C, strain DUN1, active compounds read low 0.969 | locus YDL108W, strain KIN28, active compounds read low 0.97 | locus YDL132W, strain cdc53, active compounds read low 0.978 | locus YDL214C, strain PRR2, active compounds read low 0.926 | locus YDR052C, strain DBF4, active compounds read low 0.935 | locus YDR054C, strain cdc34, active compounds read low 1.01 | locus YDR226W, strain ADK1, active compounds read low 0.962 | locus YER123W, strain YCK3, active compounds read low 0.914 | locus YFL009W, strain cdc4, active compounds read low 0.973 | locus YFL029C, strain CAK1, active compounds read low 0.986 | locus YFR003C, strain YPI1, active compounds read low 0.97 | locus YFR019W, strain FAB1, active compounds read low 0.932 | locus YFR028C, strain CDC14, active compounds read low 0.97 | locus YGR052W, strain FMP48, active compounds read low 0.947 | locus YGR092W, strain DBF2, active compounds read low 0.963 | locus YHR079C, strain IRE1, active compounds read low 1.08 | locus YHR082C, strain KSP1, active compounds read low 0.987 | locus YHR205W, strain SCH9, active compounds read low 0.958 | locus YIL147C, strain SLN1, active compounds read low 0.979 | locus YJL095W, strain BCK1, active compounds read low 0.589 | locus YJL128C, strain PBS2, active compounds read low 0.982 | locus YJL157C, strain FAR1, active compounds read low 0.943 | locus YJR016C, strain ILV3, active compounds read low 0.985 | locus YJR066W, strain TOR1 (second series), active compounds read low 0.82 | locus YJR066W, strain TOR1, active compounds read low 0.995 | locus YKL048C, strain ELM1, active compounds read low 0.859 | locus YKL067W, strain YNK1, active compounds read low 0.936 | locus YKL101W, strain HSL1, active compounds read low 0.926 | locus YKL193C, strain SDS22, active compounds read low 0.98 | locus YLR113W, strain HOG1, active compounds read low 0.912 | locus YLR133W, strain CKI1, active compounds read low 0.931 | locus YLR403W, strain SFP1, active compounds read low 0.828 | locus YML070W, strain DAK1, active compounds read low 0.948 | locus YMR001C, strain CDC5, active compounds read low 0.983 | locus YMR205C, strain PFK2 (second series), active compounds read low 0.923 | locus YMR277W, strain FCP1, active compounds read low 0.964 | locus YNL006W, strain LST8, active compounds read low 0.967 | locus YNL020C, strain ARK1, active compounds read low 0.935 | locus YNL161W, strain CBK1, active compounds read low 0.973 | locus YNL183C, strain NPR1, active compounds read low 0.962 | locus YNL207W, strain RIO2, active compounds read low 1 | locus YNL222W, strain SSU72, active compounds read low 0.967 | locus YNL307C, strain MCK1 (second series), active compounds read low 0.913 | locus YOL078W, strain AVO1, active compounds read low 0.972 | locus YOL136C, strain PFK27, active compounds read low 0.896 | locus YOR061W, strain CKA2, active compounds read low 0.941 | locus YOR231W, strain MKK1, active compounds read low 0.94 | locus YOR329C, strain SCD5, active compounds read low 0.979 | locus YPL031C, strain PHO85, active compounds read low 0.818 | locus YPL209C, strain IPL1, active compounds read low 0.986 | locus YPL256C, strain CLN2, active compounds read low 0.956 | locus YPR025C, strain CCL1, active compounds read low 0.975 | locus YPR106W, strain ISR1, active compounds read low 0.978 | locus YPR111W, strain DBF20, active compounds read low 0.963 | strain NNK1, active compounds read low 0.991 | strain TSCII, active compounds read low 0.967
active: locus YDR477W, strain SNF1, active compounds read low 0.643 | locus YER133W, strain GLC7, active compounds read low 0.267 | locus YGR040W, strain KSS1, active compounds read low 0.675 | locus YHR030C, strain SLT2, active compounds read low 0.498 | locus YKL203C, strain TOR2, active compounds read low 0.635 | locus YOR119C, strain RIO1, active compounds read low 0.653 | locus YPL153C, strain RAD53, active compounds read low 0.622 | locus YPL204W, strain HRR25, active compounds read low 0.653
